This excerpt belongs to a sample that is enriched for hits.
AmpC detergent – AmpC beta-lactamase inhibition with detergent present | Potency, µM (doses to about 114 µM), without a hit: top-dose activity change, negative = inhibition, actives largely listed as inhibitors | actives 0.041% (n = 370,000) | AmpC hydrolysis of nitrocefin, absorbance 480 nm, 0.01% Triton | P00811;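 note: potency is the fitted concentration of half-maximal effect; 0% = no-compound wells and -100% = no-enzyme wells; nearly all actives have a fitted effect of over 25% in size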
Target sequence (P00811 whole entry, looked up): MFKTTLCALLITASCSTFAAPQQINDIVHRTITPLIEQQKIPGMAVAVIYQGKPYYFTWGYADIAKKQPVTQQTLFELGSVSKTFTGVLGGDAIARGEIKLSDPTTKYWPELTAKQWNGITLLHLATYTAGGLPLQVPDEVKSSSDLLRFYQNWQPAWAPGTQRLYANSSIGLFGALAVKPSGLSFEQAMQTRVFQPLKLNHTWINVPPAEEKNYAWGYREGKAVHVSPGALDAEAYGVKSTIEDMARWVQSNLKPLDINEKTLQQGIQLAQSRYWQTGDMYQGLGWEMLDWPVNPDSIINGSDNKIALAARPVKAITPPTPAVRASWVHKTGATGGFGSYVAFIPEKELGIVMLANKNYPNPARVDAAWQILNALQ
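20 mM phosphate pH 7.0 + 0.01% (detergent screen) or 0.0001% Triton X-100; 5.3 nM AmpC reagent; cpd preinc 15 min RT; nitrocefin (800 uM stock) to start; A480 q20 s × 4 min; Activity was normalised to no-enzyme and no-compound control wells.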
CHX counter – counter-screen hit for Shiga toxin inhibitors, cycloheximide; cell reporter, cycloheximide protein synthesis inhibition counterscreen; max response, %; actives 12% (n = 300,000); in the data active = max response mostly above about 13%, no sharp cut-off; inactive = mostly below about 14%; note: read at 38.3 µM for the half of the compounds with a filed dose; 0% is about no effect
SARS PLpro yeast – blocks SARS-CoV papain-like protease in a yeast assay. S. cerevisiae expressing SARS-CoV PLpro, growth rescue. Potency, µM (top dose mostly 32.9 µM), for inactives: top-dose activity, positive = growth rescue, actives largely listed as activators. actives 0.19% (n = 330,000); calls by dose curve; note: potency is the fitted concentration of half-maximal effect; 0% is about no effect; nearly all actives have a fitted effect of over 55% in size
Shiga inhibitor – inhibitors of Shiga toxin in Vero cells; actives 9.2% (n = 290,000); inhibition, % at 38.7 µM; AID 2315; Vero cells, Shiga toxin protein synthesis inhibition reporter; in the data active = inhibition mostly above about 28%, no sharp cut-off; inactive = mostly below about 43%; note: 0% is about no effect
AMA1-RON2 inh – disrupts binding of P. falciparum AMA1 to RON2; AlphaScreen AMA1-biotinylated RON2 peptide binding; Potency, µM (titrated, usually from 58.2 µM), without a hit: at the top dose activity change, negative = inhibition, usual class: inhibitors; actives 0.2% (n = 360,000);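 note: potency is the fitted concentration of half-maximal effect; 0% = vehicle wells and -100% = peptide control; nearly all actives have a fitted effect of over 45% in size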
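AMA1 (3D7) with his tag at 25 nM final met compounds first, then biotinylated RON2 peptide at 25 nM; detection used donor plus acceptor beads, 10 µg/mL apiece, read by AlphaScreen after 30 min at room temperature.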
AmpC no deterg – inhibitors of E. coli AmpC beta-lactamase without detergent; P00811; AmpC nitrocefin hydrolysis, absorbance 480 nm, 0.0001% Triton; Potency, µM (series often up to 57.1 µM), without a hit: top-dose activity change, negative = inhibition, hits mostly inhibitors; actives 0.52% (n = 330,000); AID 485341;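 note: potency is the fitted concentration of half-maximal effect; plate controls were no compound for no effect and no enzyme for full effect; nearly all actives have a fitted effect of over 20% in size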
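20 mM phosphate pH 7.0 + 0.01% (detergent screen) or 0.0001% Triton X-100; 5.3 nM AmpC reagent; cpd preinc 15 min RT; nitrocefin (800 uM stock) to start; A480 q20 s × 4 min; Activity was normalised to no-enzyme and no-compound control wells.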
The depositor's hits bear a star; ? = inconclusive; . = no result shown; + = active, no number; [ ] = dose if it differs, or a comment. Unless noted, calls come from the whole dose curve; as a rule, active = well fitted curve in the direction sought with a large enough effect; inconclusive = small, poorly fitted or top-dose-only effect, or another doubt; inactive = no such curve, though single readings can be large; an effect the other way counts as inactive or inconclusive.

SMILES	AmpC detergent	CHX counter	SARS PLpro yeast	Shiga inhibitor	AMA1-RON2 inh	AmpC no deterg
O=C(NCCc1ccc(Cl)cc1)c1cc2ccccn2n1	-9.0%	24.7*	-2.3%	60.2	3.3%	-14.5%
CCn1c(NCc2ccccn2)nc2ccccc21	-4.1%	21.0*	-26.4%	21.1	15.5%	-17.5%
O=C(Nc1ccc(F)cc1)Oc1ccc[nH]c1=O	-4.8%	16.0*	4.3%	24.3*	18.3%	-16.8%
CCCCc1nnc(NC(=O)C2=COCCO2)s1	?	39.6*	-5.9%	68.8*	8.8%	-19.5%
COC(CNC(=O)c1ccc2c(c1)ncn2-c1cccc(C)c1)OC	?	-0.8	0.5%	4.1	12.1%	-1.0%
CCOc1ccc(/C(O)=C2/C(=O)C(=O)N(CC3CCCO3)C2c2ccco2)cc1 (configuration not stated)	-1.7%	15.3*	0.5%	42.0*	-1.9%	-22.6%
CCN(CC)S(=O)(=O)c1ccc(-c2cn3ccccc3n2)cc1	.	.	.	.	-3.0%	.
O=C(Cc1ccccc1)N/N=C/c1ccccc1F	4.9%	-2.2	-4.0%	57.9*	.	-4.9%
Fc1ccc(NC(=S)NCCc2ccccn2)cc1	1.4%	22.7	-0.9%	7.3	59.4%	0.5%
Cc1ccc(NS(=O)(=O)c2ccc(-c3ccc(=O)[nH]n3)o2)cc1N(C)C	-5.5%	44.4*	4.0%	60.1*	18.3%	-15.0%
CCC(C)Sc1nnc(NC(=O)c2ccco2)s1 (configuration not stated)	.	.	.	.	-1.9%	.
Cc1cc(Nc2cccc(C)c2C)n2nc(C)nc2n1	3.2%	-1.8	3.4%	-3.5	-0.6%	4.6%
CC1CCCCC1NC(=S)NC(=O)c1sc2ccccc2c1Cl (configuration not stated)	-7.1%	12.2*	-1.3%	-6.7	3.3%	-43.5%
CC(=O)Nc1cnc(NC(=O)c2cccc(F)c2)cc1C	?	50.0*	9.0%	55.4*	0.0%	-1.7%
O=C(COC(=O)/C=C/c1ccccc1[N+](=O)[O-])NC1CC1	-5.0%	10.0	1.9%	-7.4	-10.4%	2.4%
O=C(NC(=S)NCC1CCCO1)c1ccccc1F (configuration not stated)	-5.5%	25.8*	0.9%	43.4	10.3%	-1.9%[2.29 µM]
CC(C)(C)n1nnnc1SCC(=O)Nc1nn(-c2ccccc2)nc1C(N)=O	-14.3%	6.1	1.3%	-4.3	1.9%	-14.0%
CCOc1ccc(-c2ccc(SCC(=O)NC3CCCCC3)nn2)cc1	-3.3%	16.7*	-4.7%	39.3	-4.8%	-11.1%
CCOc1cccc(-c2csc(C3COc4ccccc4O3)n2)c1 (configuration not stated)	-10.2%	27.7*	8.4%	30.5	-3.5%	-18.1%
CCC(=O)Nc1cnc(NC(=O)c2cccc(F)c2)cc1C	?	18.3	-22.8%	66.1	20.4%	-22.6%
Cc1ccc(-c2csc(Nc3ccccc3)[n+]2CCc2ccccc2)cc1	-0.2%	23.2*	-3.7%	69.6*	?	-31.5%
Nn1c(SCc2ccccc2F)nnc1-c1ccncc1	-4.8%	31.8*	1.2%	80.2*	-20.8%	-8.3%
O=C1C2C3C=CC(CC3)C2C(=O)N1/N=C/c1ccco1 (configuration not stated)	2.0%	16.5*	0.7%	25.9	-2.9%	-13.9%
O=C(c1cc(-c2ccccc2O)on1)N1CCCCC1	15.0%	.	.	.	.	.
CCCCOC(=O)Cn1c(-c2ccccc2)nc2ccccc2c1=O	?	-4.5	-9.1%	-10.3	41.0%	-0.4%
SMILES	AmpC detergent	CHX counter	SARS PLpro yeast	Shiga inhibitor	AMA1-RON2 inh	AmpC no deterg
CC(=O)Nc1sc(N/N=C\c2ccc(O)cc2)nc1-c1cccs1	-0.4%	27.2*	1.3%	68.4*	52.1%	-42.4%
Cc1noc(NC(=O)c2ccc(Cl)c(Cl)c2)c1Cl	3.0%	16.1	4.7%	40.1	4.8%	-18.1%
Cc1ccc(O)c(/C=N/NC(=O)C2=NNC(c3ccccc3)(c3ccccc3)C2)c1	-7.3%	0.7	6.31µM*	21.0	.	-48.3%
COC(=O)CCn1[nH]c(=O)c2ccccc2c1=O	0.3%	-2.4	-8.6%	-9.8	-4.6%	-8.9%
CCOc1ccc(-c2nc(C#N)c(NCc3ccc4c(c3)OCO4)o2)cc1	-9.5%	19.6	3.1%	2.2	-11.7%	-45.6%
C/C(=N\NC(=O)c1c[nH]c2ccccc12)c1ccco1	-0.1%	70.9*	11.3%	61.4*	5.6%	-31.6%
COc1ccc(C(=O)/C=C/c2ccc(OC)cc2OC)c(O)c1	5.3%	43.0*	-0.4%	72.3*	13.4%	-2.6%
C(=N\NC1=Nc2cccc3cccc1c23)/c1ccccc1	-13.5%	86.8*	7.0%	42.7*	-6.4%	-28.9%
CC(=O)NS(=O)(=O)c1ccc(NC(=O)c2ccccn2)cc1	-4.9%	-1.5	0.0%	10.7	7.2%	-10.2%
CCN(CC)CCCn1c(C)cc2c(c1=O)C(c1ccccc1)C(C#N)=C(N)O2 (configuration not stated)	2.7%	6.3	-4.1%	21.5	-7.3%	-39.4%
O=C1c2ccccc2C(Nc2ccc3c(c2)OCCO3)N1c1ccccn1 (configuration not stated)	1.9%	41.3*	13.8%	70.1*	-25.3%	-12.7%
COc1ccccc1OCCn1c(=O)oc2ccc(C)cc21	4.3%	-4.6	-0.6%	17.5	-7.6%	-15.9%
COc1cc(C)ccc1OCc1cc(C(=O)N(Cc2c(C)nn(C)c2C)C2CC2)no1	1.1%	51.7*	2.6%	75.9*	-6.1%	114.1%
O=C(Nc1ccc2c(c1)OCCO2)c1ccc(NC(=O)C2CCCO2)cc1 (configuration not stated)	?	23.3*	0.6%	21.3	2.5%	-11.4%
NC(=O)c1ccsc1NC(=O)CSc1nnc(C2CC2)n1Cc1ccccc1	-1.7%	-4.7	-1.3%	-20.8	-4.3%	-15.2%
O=C(/C=C/c1ccccc1F)c1ccoc1	?	25.6*	-3.5%	122.8*	1.2%	-10.1%
COc1ccc(S(=O)(=O)N2CCCC2CNC(=O)C(=O)NCc2ccccc2)cc1 (configuration not stated)	?	.	-3.7%	.	9.3%	31.6µM*
COc1ccc(OC(=O)c2cccc([N+](=O)[O-])c2)c(C(=O)/C=C/c2cccs2)c1	-4.2%	18.9*	-6.0%	17.0	?	-33.0%
Cc1cccc(/C=N/NC(=O)CN2CCCCCCC2)c1	?	14.5	-1.4%	12.2	-9.4%[2.32 µM]	-15.8%
CC1(C)CN(c2ccc(N3CC(C)(C)C3=O)cc2)C1=O	3.5%	39.0*	-1.5%	69.3*	-2.5%	-0.7%
CC(=O)N[C@@H](Cc1c[nH]c2ccccc12)C(=O)OCC(=O)Nc1cc(C)on1	.	.	.	.	-0.6%	.
Cc1ccc(C(C(=O)NC(C)(C)C)N(CCCN2CCOCC2)C(=O)c2ccc(-c3ccccc3)[nH]2)o1 (configuration not stated)	-2.5%	-5.0	6.3%	-5.9	-1.8%	33.8%

Compound activity (PubChem BioAssay)
